Bioassay records (PubChem)
M1 PAM parental – M1 PAM counterscreen hit in parental CHO-K1 cells; hit rate 0.02% among 360,000; activation, % at 3 µM; ATP EC20, Fluo-8 calcium fluorescence; 0% at ATP EC20, 100% at ATP max;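 active = activation above the run cutoff, the mean activation of all test compounds plus 3 SD, cut at about 40% in these data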;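 note: peak over basal fluorescence ratio in a 140 s read after ATP addition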
CHRM1 antagonist – human CHRM1 antagonism; inhibition, % at 3 µM; hit rate 1.3% among 360,000; AID 588852; CHO-K1 hM1, Fluo-8 calcium fluorescence, ACh EC80 antagonist; P11229;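 active = percent inhibition above its own plate's cutoff, namely the mean of that plate's compound wells plus 3 SD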;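 note: peak over basal fluorescence ratio during 140 s after agonist addition; 0% = ACh EC80 plus DMSO and 100% = DMSO alone without agonist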
Target sequence (P11229 whole entry, looked up): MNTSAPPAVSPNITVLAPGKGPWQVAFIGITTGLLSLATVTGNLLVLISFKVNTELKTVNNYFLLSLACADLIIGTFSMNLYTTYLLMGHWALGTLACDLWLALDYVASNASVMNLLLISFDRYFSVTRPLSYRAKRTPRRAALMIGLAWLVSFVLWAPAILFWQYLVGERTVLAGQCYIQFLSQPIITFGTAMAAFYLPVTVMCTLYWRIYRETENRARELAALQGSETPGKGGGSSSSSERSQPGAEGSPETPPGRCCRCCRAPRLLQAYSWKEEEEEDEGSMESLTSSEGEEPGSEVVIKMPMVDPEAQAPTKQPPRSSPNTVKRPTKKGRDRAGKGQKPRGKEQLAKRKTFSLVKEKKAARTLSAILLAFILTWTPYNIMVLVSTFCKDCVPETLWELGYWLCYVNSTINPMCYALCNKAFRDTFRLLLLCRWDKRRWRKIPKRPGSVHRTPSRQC
M1 PAM – positive allosteric modulators of human M1 muscarinic receptor | activation, % at 3 µM | hit rate 0.088% among 360,000 | P11229 | CHO-K1 hM1, Fluo-8 calcium fluorescence, ACh EC20; 0% = ACh EC20, 100% = maximal ACh; in the data active = activation above about 19%, passing the limit was not always enough
CHO-K1 Ca antag – M1 antagonist counterscreen hit in parental CHO-K1 cells; ATP-induced calcium, Fluo-8 fluorescence; inhibition, % at 3 µM; hit rate 0.6% among 360,000; AID 602250;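 active = inhibition above a per-plate cutoff, the plate's mean sample inhibition plus 3 SD, cut at about 24% in these data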;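 note: 0% = DMSO plus EC80 ATP and 100% = DMSO alone without ATP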
M1 ag parental – M1 agonist counterscreen hit in parental CHO-K1 cells. Fluo-8 calcium fluorescence; scaled to maximal ATP response, vehicle zero. activation, % at 3 µM. hit rate 0.48% among 360,000. AID 602248; in the data active = activation above about 15%;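 note: untransfected CHO-K1 host cells lacking M1 receptor as counterscreen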
CHRM1 agonist – activates human CHRM1 receptor. CHO-K1 hM1, Fluo-8 calcium fluorescence, agonist mode; 0% DMSO, 100% acetylcholine EC100. activation, % at 3 µM. hit rate 0.33% among 360,000;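 active = activation above the run's mean compound activation plus 3 SD, cut at about 16% in these data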;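 note: peak over basal fluorescence ratio within a 140 s kinetic read after compound addition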
* marks the source's active call; other numbers are inactive results; . = not tested or not shown. Shown are actives, neighbours in structure and some others; about 2.3% of the full set was active somewhere.

SMILES	M1 PAM parental	CHRM1 antagonist	M1 PAM	CHO-K1 Ca antag	M1 ag parental	CHRM1 agonist
CC1(c2ccc(OC(F)F)cc2)NC(=O)N(CC(=O)Nc2cccc(F)c2)C1=O (centres undefined)	-22	40*	-1	44*	32*	45*
Cc1ccc(F)c(CNC(=O)C2CCC(=O)N(Cc3ccccn3)C2)c1F (centres undefined)	0	-3	2	27*	0	-5
Cc1cc(/C=C2/SC(=O)NC2=O)c(C)n1-c1ccc(N2CCOCC2)cc1	35	-3	2	-9	12	20*
O=CNCCCc1nc2ccccc2n1Cc1ccccc1	-7	-6	14	36*	0	-2
Cc1cc(C)cc(C(=O)NC(CC(N)=O)c2ccc(NCCN3CCCC3)c([N+](=O)[O-])c2)c1 (centres undefined)	12	-3	4	-10	1	-4
O=C(CN1CCCCC1)NCC1(c2ccccc2)CCCC1	27	40*	-26	-11	1	-9
CCCn1c(Cc2ccccc2)n[nH]c1=S	19	17	-6	-13	0	-6
CCOc1ccc(N(C)C(=O)CCc2nnc3ccc(NCc4ccco4)nn23)cc1	11	-5	3	-7	1	-11
CC(C)(C)c1ccc(C(=O)N2CCC(=O)N([C@H](COCc3ccccc3)Cc3ccccc3)CC2)cc1	-6	.	.	6	5	.
CN1CCN(c2ccc(S(=O)(=O)N3CCCCC3)cn2)CC1	-6	-5	2	6	0	-6
CCCCOc1ccc(C(=O)OC2CC(C)N(C)CC2C)cc1 (centres undefined)	15	44*	-25	-16	0	-6
CN(c1ccccc1)S(=O)(=O)c1ccc(Cl)c(C(=O)Nc2ccncc2)c1	0	20	-10	-15	16*	0
COC(=O)C1=C(C)NC(C)=C(C(=O)OC)C1c1ccco1	6	0	9	-3	19*	-3
COCCCN(Cc1cc(OC)c(OC)c(OC)c1)C(=S)Nc1cccc(SC)c1	5	-5	-3	-5	2	-3
Cc1cc(C)cc(OCC(=O)N(C)CC(=O)Nc2ccc(N3CCOCC3)cc2)c1	-3	-16	15	1	0	-1
O=C(O)C(c1ccccc1)C1(O)CCC1 (centres undefined)	7	-11	6	-15	1	-2
Cc1cccc(Cn2c(NC3CCCC3)nc3c2c(=O)[nH]c(=O)n3C)c1	0	19	-20	-5	0	-9
Nc1ccc(-c2c3ccc(=O)cc-3oc3cc(O)ccc23)c(C(=O)O)c1	-14	29	-15	29*	108*	117*
Cc1cccc(N2C(=O)c3cccc4c(N)ccc(c34)C2=O)c1	-15	43*	-27	35*	124*	108*
CN(C)CCCC1(O)c2ccccc2C=Cc2ccccc21	-4	73*	-22	10	0	-5
CC(=O)c1c(C)[nH]c(C(=O)CN2C(=O)NC(C)(CCC(C)C)C2=O)c1C (centres undefined)	18	20	-4	-11	6	1
O=C(NCCS(=O)(=O)N1CCN(c2cccc(Cl)c2)CC1)c1cc(=O)c2ccccc2o1	-12	-6	0	-11	9	0
Cc1ccc(Nc2nc(N)nc(CN3CCN(c4ccccc4F)CC3)n2)cc1	10	-12	4	-9	1	-1
O=C1OCCC1=CN1CCCCC1	-16	14	-2	0	0	1
CCN1CCN(S(=O)(=O)c2cc(OCC(=O)NC3CCCCC3)c(C)cc2Cl)CC1	-6	9	0	27*	1	-1
COc1ccc(CCn2c(C(C)C)nc3c(c(=O)c4ccccc4n3C)c2=O)cc1	-10	39*	-31	17	2	-10
S=C1NCCN1CC1CCN(CCC23CC4CC(CC(C4)C2)C3)CC1	-11	85*	-31	-7	0	-11
C=CCOc1ccc(/C=C\c2nc(O)c([N+](=O)[O-])c(=O)[nH]2)cc1OC	2	-8	0	-6	0	-4
